Only some compounds are listed: those with a hit (about 6.5% of all), similar ones and a draw of the others.
HepG2 tox – kills HepG2 cells in TGF-b inhibitor counter-screen; HepG2 CAGA-GFP viability, ATP luminescence, 18 h; Potency, µM (top dose mostly 46.1 µM), inactives show at the top dose activity change, negative = cytotoxicity, most hits filed as cytotoxic; 410,000 compounds, 0.76% hits; note: potency is the fitted concentration of half-maximal effect
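CellTiter-Glo luminescence gave cytotoxicity after 18 hours at 37 degrees C. The cells were HepG2 CAGA-GFP in 1% FBS DMEM, stimulated with 500 pg/mL TGF-beta after compound addition. %Activity was normalised to no-cell wells (complete cell-killing) and DMSO (no toxicity), and curves were fitted and classified.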
IL-1B inflam inh – inflammasome signaling inhibition, IL-1 beta readout; activity change, % at 57.5 µM; THP-1 LPS/ATP IL-1B secretion, AlphaLISA, 16 h; active compounds read low; 360,000 compounds, 4.7% hits; AID 743279; in the data active = activity change below about -50%; inconclusive = mostly about -30% to -49%; note: % is set by controls: 0 for no effect and ±100 for the full control effect
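Secreted IL-1B measured by AlphaLISA bead assay after 16 h compound exposure of THP-1 cells; compounds (final up to 57.5 uM) added 1 h before LPS (250 ng/mL) and ATP (1.25 mM) stimulation; lower signal means less secretion.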
TGFb SMAD3 inh – blocks TGF-b signaling; HepG2 CAGA-GFP TGF-b/SMAD3 reporter, GFP fluorescence, 18 h; TGF-beta stimulated, 500 pg/mL final; Potency, µM (highest dose often 46.1 µM), for the others: top-dose activity, negative = inhibition, actives largely listed as inhibitors; 410,000 compounds, 1.2% hits; note: potency is the fitted concentration of half-maximal effect; % is set by controls: 0 for no effect and ±100 for the full control effect; nearly all actives have a fitted effect of over 65% in size
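Read-out: total well GFP (ex488/em500-530) summed from mean per-cell fluorescence. Cells: HEPG2 CAGA-GFP, 1% FBS DMEM, 18 h at 37 degrees C with 500 pg/mL final TGF-beta. Unstimulated wells served as the full-inhibition control; stimulated DMSO wells = 0%.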
HT1080 IDH1KD tx – HT-1080 IDH1 knockdown cell toxicity (counter line); 360,000 compounds, 2% hits; HT-1080 IDH1 knockdown viability, ATP luminescence, 48 h; Potency, µM (doses to about 46.1 µM), for inactives: at the highest dose activity, negative = toxicity, actives largely listed as cytotoxic; AID 686971;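 note: potency is the fitted concentration of half-maximal effect; 0% = DMSO wells and -100% = cell-free medium wells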
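CellTiter-Glo luminescence after 48 h compound exposure at 37 degrees C of IDH1-knockdown HT-1080 cells in 5% FBS RPMI. %Activity scaled between DMSO wells and cell-free media wells, with curves fitted and assigned curve classes.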
HT1080-NT tox – kills 2HG-producing HT-1080-NT fibrosarcoma cells. HT-1080-NT fibrosarcoma viability, CellTiter-Glo ATP luminescence, 48 h. Potency, µM (titrated, usually from 46.1 µM), for inactives: at the top dose activity, negative = less viability, usual class: cytotoxic. 360,000 compounds, 1.6% hits. AID 686970;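 note: NT is the 2HG producing partner of a matched IDH1 knockdown line; potency is the fitted concentration of half-maximal effect; 0% = DMSO-treated cells and -100% = media-only wells without cells; nearly all actives have a fitted effect of over 55% in size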
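Read-out is CellTiter-Glo luminescence after 10 minutes at room temperature, following 48 hours' compound treatment of HT-1080-NT cells (750 cells/well, RPMI, 5% FBS, 37 degrees C).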
Giardia killer – kills Giardia lamblia; Giardia lamblia trophozoite viability; activity change, % at 7.66 µM, hits read low; 340,000 compounds, 0.15% hits; in the data active = activity change below about -80%; inconclusive = between about -30% and that limit;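 note: parasites exposed to compound for two days anaerobically before the ATP read; % is set by controls: 0 for no effect and ±100 for the full control effect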
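Killing of trophozoites was scored by loss of ATP luminescence after a 48 hrs anaerobic exposure to compounds at 37 deg C, using 100 cells per well.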
* marks the source's active call; other numbers are inactive results; ? = inconclusive; · = no result shown; [ ] = another dose, or the depositor's remark. Unless noted, calls come from the whole dose curve; as a rule, active = well fitted curve in the direction sought with a large enough effect; inconclusive = small, poorly fitted or top-dose-only effect, or another doubt; inactive = no such curve, though single readings can be large; an effect the other way counts as inactive or inconclusive.

SMILES | HepG2 tox | IL-1B inflam inh | TGFb SMAD3 inh | HT1080 IDH1KD tx | HT1080-NT tox | Giardia killer
COC(=O)c1ccc(/C=C2\SC(=S)N(CCCC(=O)N3CCOCC3)C2=O)cc1 | -3% | -8 | 2% | -5% | 0% | -17
O=C(CC1Sc2ccc(C(F)(F)F)cc2NC1=O)Nc1ccc(Cl)c(C(F)(F)F)c1 (stereo not drawn) | -97% | · | 14µM* | · | · | ·
CCC(C)Nc1nc(-c2c[nH]c3ccccc23)cs1 (stereo not drawn) | -59% | -82* | 13µM* | ? | ? | -14
Oc1ccc(C[C@H]2CNCCN2CCCCC2CCCCC2)cc1 | -111% | ? | ? | 23µM* | 23µM* | 11
COc1ccc(-c2cnc3c(NC=O)cc(-c4ccccc4)cn23)cc1OC | -30% | -14 | -22% | ? | ? | ·
Cc1cc(C)c(S(C)(=O)=O)c(NN)n1 | -19% | -62* | -20% | 6% | 6% | -3
CC1CCN(CCCCOc2ccc(C(C)(C)C)cc2)CC1 | -34% | ? | -14% | -25% | -24% | -5
COc1ccccc1N1CCN(C(=O)c2[nH]c(C(F)(F)F)nc2-c2ccccc2)CC1 | 4% | 83 | ? | 0.82µM* | 1.3µM* | ·
Cc1cc(C(=O)N/N=C/c2ccc(N(C)C)cc2)c2ccccc2n1 | -2% | 36 | -10% | 3.3µM* | 3.7µM* | 4
Oc1ccc(C2=Nn3c(nnc3-c3ccco3)SC2)cc1O | -23% | -25 | -6% | ? | ? | -6
CN(C(=O)CN1C(=O)c2ccc([N+](=O)[O-])cc2C1=O)C1CCCCC1 | 0% | 4 | -28% | 14% | 15% | -1
Cc1cc(S(=O)(=O)NCCc2csc(-c3cccc(F)c3)n2)ccc1F | 13µM* | · | ? | · | · | ·
O=C(CSc1ccc(-c2cccc([N+](=O)[O-])c2)nn1)N1CCCCCC1 | -38% | -54* | -8% | 6% | -3% | -6
CCOC(=O)c1ccc(S(=O)(=O)N2CCC(C(=O)Nc3nnc(C)o3)CC2)cc1 | 3% | 2 | 5% | -1% | 2% | 6
COc1ccc(Nc2cc(C(=O)NCCCN3CCN(c4ccccc4F)CC3)c3ccccc3n2)c(OC)c1 | -44% | · | 11µM* | · | · | ·
CCOP(=O)(OCC)c1nc(-c2cccc3ccccc23)oc1NCCc1ccc(OC)cc1 | 12% | -55* | -33% | -9% | -21% | ?
Cc1sc(C(C2C(=O)CC(C)(C)CC2=O)C2C(=O)CC(C)(C)CC2=O)cc1[N+](=O)[O-] | -46% | -94* | ? | -5% | -17% | 8
COc1ccc(C(=O)Nc2ccc(-c3nc4ncccc4o3)cc2C)cc1Br | -1% | · | 11% | · | · | ·
CCOC(=O)C1CCN(Cc2cnc(Oc3ccc(OC)cc3)s2)CC1 | 8% | 9 | 11% | 7% | 0% | -7
COc1ccc(/C=C/C(O)=C2/C(=O)NC3(C)CC2c2ccccc2O3)c(OC)c1OC (stereo not drawn) | -46% | -20 | -18% | ? | ? | 4
COCCCNCCCCOc1ccc(OCc2ccccc2)cc1 | -116% | -18 | ? | ? | ? | -10
O=C(c1ccccc1)N1CCN(C2CCCCCC2)CC1 | 8% | 8 | -2% | 9% | 12% | 7
CCCCCCOc1ccc(NC(=O)CC2C(=O)N(CC)C(=S)N2Cc2ccco2)cc1 (stereo not drawn) | -105% | -101* | ? | ? | -23% | -25
COc1cccc(/C=N/Nc2nc(Nc3ccccc3)nc(-n3nc(C)cc3C)n2)c1O | -43% | 0 | 1.6µM* | 7.3µM* | 6.5µM* | 18
CN(C)C(=O)CNC(=O)CN1C(=O)NC2(CCCc3sccc32)C1=O (stereo not drawn) | 6% | -65* | 6% | 17% | 16% | -12
SMILES | HepG2 tox | IL-1B inflam inh | TGFb SMAD3 inh | HT1080 IDH1KD tx | HT1080-NT tox | Giardia killer
COc1ccc(-c2cc(NC=O)c3ncc(-c4cccc(OC)c4)n3c2)cc1 | 3% | 89 | ? | 9.2µM* | ? | ·
COCc1cc(CN2CCCC2)c(O)c2ncccc12 | -26% | 101 | ? | 0.63µM* | 1.1µM* | -13
CCOC(=O)c1sc(NC(=O)c2cc(-c3ccccc3)nc3ccccc23)c(C#N)c1C | -4% | -62* | ? | 5.2µM* | 2.9µM* | 15
O=C(N/N=C/c1ccc(Cl)cc1)c1cc(-c2cccnc2)nc2ccccc12 | 2% | 43 | -31% | ? | ? | -16
COc1ccc(Br)cc1/C=C/C(=O)c1ccc(NC(C)=O)cc1 | 16µM* | -99* | ? | ? | ? | 0
O=C(O)Cc1c[nH]c2ccccc12 | -4% | -5 | -1% | 1% | -3% | 6
Cn1cc(S(=O)(=O)c2ccc(Cl)cc2)c(=O)c2cc(F)c(N3CCOCC3)cc21 | -4% | · | ? | · | · | ·
COc1ccc(-c2nnc(OCc3ccccc3)c3ccccc23)cc1 | -33% | -87* | ? | -9% | -20% | 0
COC(=O)[C@@]1(Cc2ccc(OC)cc2)[C@H]2c3cc(C(=O)N4CCCC4)n(Cc4ccccc4)c3C[C@H]2CN1C(=O)c1ccccc1 | · | -66* | · | ? | -21% | ·
O=c1[nH]c2cc3ccccc3cc2nc1C(F)(F)F | -2% | -3 | 21% | 1% | -5% | -3
COc1ccc(S(=O)(=O)N(C(=O)c2ccncc2)c2ccc3oc4c(c3c2)CCCC4)cc1 | -59% | 23 | 11µM* | ? | -21% | -1
O=C(Nc1cccc(Cl)c1)N(CCN1CCOCC1)Cc1cccc(Cl)c1 | -25% | -76* | ? | ? | ? | 6
O=C(CCC(=O)N1CCN(c2cccc(Cl)c2)CC1)N1CCN(c2ccccc2)CC1 | -27% | -18 | ? | -18% | -3% | -9
Cc1cccc(Nc2nc(-c3ccccn3)cs2)n1 | -35% | 41 | ? | 0.35µM* | 0.32µM* | 4
COc1ccccc1NC1=CC(=O)CC(c2ccccc2)C1 (stereo not drawn) | 18% | 9 | 7% | 10% | 8% | 11
O=C(c1ccc(Cl)cc1)N1CCN(c2ccnc3cc(Cl)ccc23)CC1 | 2% | -92* | ? | -28% | ? | -12
CC1CC(C)(C)Nc2ccc(OC(=O)c3ccco3)cc21 (stereo not drawn) | -102% | -114* | ? | 23µM* | 18µM* | -7
CCOC(=O)c1c2c(n(Cc3ccccc3)c1C)C(=O)C(=O)c1ccccc1-2 | -106% | -100* | ? | ? | 23µM* | 7
COCCCN(C(=S)Nc1cc(Cl)cc(Cl)c1)C(C)c1ccncc1 (stereo not drawn) | 4% | -68* | ? | -13% | 0% | 3

High-throughput results from PubChem.
